Bioassay records as filed in PubChem BioAssay.
Compounds with a hit are over-represented: about 3.2% of the library has one in this group of screens.
ERa coact inh – ERα–SRC-1 coactivator interaction inhibitors, primary screen, biochemical, TR-FRET, ERα LBD, estradiol-bound. Estrogen receptor (Homo sapiens), P03372. TR-FRET ER-alpha LBD / SRC-1 peptide. inhibition, % at 25.6 µM. hit rate 1.7% among 86,000. AID 629, 2007; in the data active = inhibition above about 50%;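 note: 0% = receptor plus peptide control and 100% = peptide only without receptor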
MT1-MMP txn act – MT1-MMP promoter reporter activation – cell-based, luciferase luminescence, primary screen. HT1080 MT1-MMP promoter luciferase reporter, overnight; stronger effect = higher value. activation factor at 10 µM. hit rate 0.16% among 86,000. AID 750, 2007;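 active = activation factor of at least 2 for MT1-MMP transcription at 10 µM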
EphB4 antag – EphB4-ephrin-B2 interaction antagonists, primary screen, biochemical, TNYL-RAW peptide probe, fluorescence polarization; EphB4 LBD / TNYL-RAW-Alexa532 peptide; Ephrin type-B receptor 4 (Homo sapiens), P54760; inhibition, % at 7 µM; hit rate 0.15% among 97,000;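 active = inhibition above the screen-wide mean inhibition plus 3 SD, cut at about 15% in these data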;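 note: 0% = DMSO wells and 100% = excess unlabeled TNYL-RAW peptide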
ERb coact inh – inhibitors of ERβ-SRC1 coactivator interaction, primary screen, biochemical, TR-FRET, ERβ LBD, SRC-1 peptide; hit rate 1.3% among 86,000; Estrogen receptor beta (Homo sapiens), Q92731; TR-FRET ER-beta LBD / SRC1-Cy5 peptide binding; receptor agonist-loaded with 1 µM estradiol; AID 633, 2007; inhibition, % at 25.6 µM;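 active = compounds whose percent inhibition of the receptor-coactivator binding signal exceeds about 50% in the single-dose screen, limit read from the data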;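 note: 0% = receptor plus peptide wells without compound and 100% = peptide-only wells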
Target sequence (Q92731 whole entry, looked up, the tested form may be a part): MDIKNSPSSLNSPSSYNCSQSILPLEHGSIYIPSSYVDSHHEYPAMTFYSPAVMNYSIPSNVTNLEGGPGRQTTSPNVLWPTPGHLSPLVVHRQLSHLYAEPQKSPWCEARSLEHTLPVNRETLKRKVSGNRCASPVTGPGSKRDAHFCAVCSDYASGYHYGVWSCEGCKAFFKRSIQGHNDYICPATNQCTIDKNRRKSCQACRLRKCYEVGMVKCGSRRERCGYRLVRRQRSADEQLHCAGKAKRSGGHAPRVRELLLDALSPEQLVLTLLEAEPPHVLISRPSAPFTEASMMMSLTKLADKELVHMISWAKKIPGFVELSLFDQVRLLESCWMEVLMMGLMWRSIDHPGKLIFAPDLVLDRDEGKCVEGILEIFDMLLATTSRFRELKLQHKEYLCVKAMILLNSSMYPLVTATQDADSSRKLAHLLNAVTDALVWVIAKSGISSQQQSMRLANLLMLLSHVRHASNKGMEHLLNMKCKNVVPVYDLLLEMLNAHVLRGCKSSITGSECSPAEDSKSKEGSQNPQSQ
Candida biofilm – clotrimazole potentiators killing Candida biofilms, primary screen, with clotrimazole, Alamar Blue. C. albicans biofilm + clotrimazole. inhibition, % at 6 µM. hit rate 0.14% among 85,000;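 active = inhibition above 20%; inactive = inhibition below 20%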;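 note: preformed 24 hr biofilms exposed to compound for 48 hr; 0% = biofilm without compound and 100% = blank killed by clotrimazole plus chlorhexidine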
ERa SRC1 pot – enhancers of ERα–SRC-1 coactivator binding, primary screen, biochemical, TR-FRET, ERα LBD, low estradiol; Estrogen receptor (Homo sapiens), P03372; AID 639, 2007; hit rate 1.3% among 86,000; coactivator binding (% of control), % at 25.6 µM; TR-FRET ERalpha-LBD/SRC-Cy5 coactivator binding, 2 h; 100 = basal binding, no effect; in the data active = activity above about 200%;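 note: binding measured in presence of low estradiol as agonist stimulus; 0% = peptide alone without receptor and 100% = receptor with peptide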
* marks the source's active call; other numbers are inactive results; nt = no result shown; [ ] = remark or other dose.

SMILES | ERa coact inh | MT1-MMP txn act | EphB4 antag | ERb coact inh | Candida biofilm | ERa SRC1 pot
COC(=O)[C@@]1(Cc2ccccc2)[C@H]2c3cc(C(=O)N(C)C)n(Cc4nc5ccccc5[nH]4)c3C[C@H]2CN1C(=O)c1ccccc1 | nt | 1.1 | nt | nt | nt | nt
O=c1c2c(nc3cc(-c4ccc(F)cc4)[nH]n13)CCCC2 | 14 | nt | -2 | 9 | 4 | 102
Cc1ccc(S(=O)(=O)N=Nc2c(O)[nH]c3ccccc23)cc1 | 7 | 1.1 | -3 | 4 | 4 | 109
Cc1cc(NC(=O)c2cc(-c3ccccn3)nc3ccccc23)no1 | -7 | 1.1 | nt | -13 | 8 | 88
CC(C)c1ccc(-c2c(C#N)c(N)nc(SCC(=O)N3CCCCCC3)c2C#N)cc1 | 43 | 1 | -5 | 50 | 6 | 260*[fluorescence artefact?]
CCCCN(C(=O)NC(=O)Nc1cc(C)ccc1C)S(C)(=O)=O | 0 | 1.1 | 4 | 91*[fluorescence artefact?] | 9 | 104
CCC/C=C(\CCC)C(NP(=O)(c1ccccc1)c1ccccc1)c1ccc(C(F)(F)F)cc1 (stereo not drawn) | nt | 1.2 | nt | nt | nt | nt
CCN(C(=O)CN1CCN(c2ccccc2OC)CC1)c1c(N)n(Cc2ccccc2)c(=O)[nH]c1=O | -1 | 1.2 | 7 | 21 | 4 | 117
Cc1ccc(S(=O)(=O)C2(C(=O)O)CCCC2)cc1C | 14 | 1 | 0 | 8 | 6 | 108
O=C(Cc1sc(-c2ccccc2Cl)nc1-c1ccccc1)Nc1ccccc1 | 9 | 1.2 | 7 | -4 | 4 | 235*[fluorescence artefact?]
COc1ccc(OC)c2sc(NC(=O)c3ccc(Cl)s3)nc12 | nt | 1.1 | 8 | nt | nt | nt
c1ccc(Nc2ncnc3c2oc2ccccc23)cc1 | 0 | 1.7 | 5 | -2 | 0 | 112
Cc1ccc(-n2ncc3c(=O)[nH]c(SCC(=O)N4CCOCC4)nc32)cc1 | -4 | 1.1 | 2 | -10 | 10 | 108
CCCCn1c(SCC(=O)Nc2cc(NC(=O)c3ccco3)ccc2C)nc2ccccc2c1=O | 75*[fluorescence artefact?] | 1.1 | -1 | 58*[fluorescence artefact?] | 2 | 122
CCn1c(SCC(=O)Nc2ccc3c(c2)OCO3)nc2ccccc21 | -10 | 1.2 | 2 | -8 | 0 | 94
COc1ccc(C(=O)c2coc3ccc(O)c(CN4CCCC4)c23)cc1 | 7 | 1.3 | 7 | -9 | 11 | 98
COc1ccc2cc(CN(CCCN3CCOCC3)Cc3nnnn3C3CCCC3)c(=O)[nH]c2c1 | -10 | 1 | -6 | -10 | 5 | 261*[fluorescence artefact?]
Fc1ccccc1CSc1ncnc2c1oc1ccccc12 | 28 | 1 | 1 | 31 | 9 | 213*[fluorescence artefact?]
CC(O)c1cccc(NC(=O)CCC(=O)O)c1 (stereo not drawn) | 7 | 1 | 19* | 2 | 8 | 120
CN(CC(=O)NC(=O)NCc1ccco1)Cc1nc2ccccc2c(=O)[nH]1 | 61* | 1 | nt | 43 | 0 | 71
Cn1c(CN2CCCC2)nc2cc(NC(=O)COc3ccccc3)ccc21 | nt | nt | -2 | nt | nt | nt
Oc1oc(-c2ccccc2)nc1C=Nc1ccccc1 | -15 | 1.5 | 3 | -19 | 0 | 118
O=C(Nc1nc(-c2nc3ccccc3s2)cs1)c1ccco1 | 31 | 1.4 | nt | 40 | 7 | 288*[fluorescence artefact?]
Oc1ccc(C=Nc2ccc(N3CCOCC3)cc2)c(O)c1 | 58* | 1.4 | nt | 69* | 6 | 49
COCCNC(=O)c1cc2ncc(Br)cn2n1 | 46 | 1.1 | -12 | 39 | 6 | 72
SMILES | ERa coact inh | MT1-MMP txn act | EphB4 antag | ERb coact inh | Candida biofilm | ERa SRC1 pot
O=C(Nc1cc2nn(-c3ccccc3)nc2cc1Cl)c1ccco1 | 62*[fluorescence artefact?] | 1.6 | -1 | 30 | -4 | 100
CCC1=C2CC[C@H]3C(=O)N(CC(=O)OC)C(=O)[C@H]3[C@H]2[C@@]2(C)C(=NCCc3c[nH]c4ccccc34)OC(=O)N2C1=O | nt | 1.1 | nt | nt | nt | nt
Cc1nc2sc(C(c3cccs3)N3CCN(c4ccccc4)CC3)c(O)n2n1 (stereo not drawn) | -8 | 1 | nt | -1 | 1 | 101
CCC(C)(C)NC(=O)CN(Cc1cccs1)C(=O)C(=O)Nc1ccc2c(c1)OCCO2 | nt | nt | -4 | nt | nt | nt
CC(=O)Nc1ccc(OCC=C(Cl)Cl)cc1 | -4 | 1 | 16* | 0 | 5 | 111
O=C1c2ccc(-c3nc4ccccc4o3)cc2C(=O)N1Cc1cccnc1 | -2 | 1.1 | 7 | -15 | 5 | 370*
CCOC(=O)c1ccc(-n2c(C)nc3c(cnn3-c3ccc(Cl)cc3)c2=O)cc1 | -7 | 1 | 3 | -3 | 34* | 95
COc1ccccc1-c1nc2s/c(=C\c3cccs3)c(=O)n2n1 | 67*[fluorescence artefact?] | 1.3 | nt | 39 | -2 | 43
O=C(Nc1nc(-c2cccs2)cs1)c1cccc(S(=O)(=O)N2CCCCCC2)c1 | -11 | 1.9 | 3 | -1 | 5 | 189
COc1ccc(NC(=O)c2cc3c(=O)n(C)c4ccccc4c3n2C)cc1OC | -3 | 1 | -8 | 5 | 8 | 109
CCN(CC)CCNc1ncnc2c1[nH]c1ccc(OC)cc12 | 5 | 1.2 | 0 | 4 | 1 | 88
CCOC(=O)C1CCCN(C(=O)c2cc3ncc(Br)cn3n2)C1 (stereo not drawn) | 57* | 1.1 | 10 | 60*[fluorescence artefact?] | 8 | 42
COC(=O)c1ccc(CSc2ncnc3ccccc23)o1 | -6 | 1 | 2 | -10 | 2 | 116
COC(=O)Cc1n[nH]c(=O)c2ccccc12 | -4 | nt | 6 | -6 | -1 | 83
COC(=O)c1[nH]c2cc(OC)ccc2c1NC(=O)CCN1CCSCC1 | 7 | 1.1 | -4 | -8 | 6 | 89
O=C(Nc1ccc(N2CCCC2)cc1)c1ccc(Br)o1 | 59*[fluorescence artefact?] | 0.5 | -7 | 68*[fluorescence artefact?] | -1 | 58
Cc1cc(NC(=O)CS(=O)(=O)c2cn(Cc3ccccc3Cl)c3ccccc23)no1 | 15 | 1 | 7 | 14 | 4 | 660*[fluorescence artefact?]
CCOc1ccc(-c2nnn(CC(=O)c3ccc4c(c3)OCCO4)n2)cc1OCC | 13 | 1.1 | -2 | 26 | 0 | 385*[fluorescence artefact?]
Cc1nn(C)c(C)c1NC(=O)CSc1nc(Cc2ccccc2)nc2c1cnn2-c1ccccc1 | 82*[fluorescence artefact?] | 1 | 1 | 56*[fluorescence artefact?] | 2 | 141
COc1ccc2oc(=O)c(C(=O)N3CCN(C45CC6CC(CC(C6)C4)C5)CC3)cc2c1 | -11 | 1.2 | nt | 2 | 0 | 104
Nc1ccc(C(=O)c2ccc3c(c2)OCCO3)cc1N | -8 | 1.5 | -1 | 4 | 8 | 116
Cc1ccccc1CNc1nc(N)n(-c2ccccc2)n1 | -6 | 1.3 | 5 | -2 | 20* | 117
Cc1ccc(-c2cc(C(=O)NCc3ccco3)c3ccccc3n2)o1 | 82* | 1.3 | 0 | 73* | 7 | 25
CC1CC(C)CN(c2nc3c(c(=O)[nH]c(=O)n3C)n2CCSc2nc3ccccc3o2)C1 (stereo not drawn) | nt | 1 | nt | nt | nt | nt
